Source: PubChem BioAssay (Tox21)
Inconclusive results are not listed. Activity calls are given as the source filed them. Unless noted, calls come from the whole dose curve; as a rule, active = well fitted curve in the direction sought with a large enough effect in the repeat runs; inconclusive = weak or mixed curves; inactive = no such curve, though single readings can be large; an effect the other way counts as inactive or inconclusive.

Tests used:
[1] = qHTS assay to identify small molecule antagonists of the thyroid receptor (TR) signaling pathway (AID 743065); note: nearly all actives have a fitted effect of over 55% in size; note: potency is the fitted concentration of half-maximal effect
In short: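 GH3.TRE-Luc rat pituitary cells (two TREs driving luciferase) were dosed with compound, then stimulated with 1 nM T3 (final) for 23.5 h at 37 C. ONE-Glo luminescence was the read-out, with CellTiter-Fluor fluorescence as the cytotoxicity counter-screen.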

[2] = system: thyroid hormone receptor (rat, GH3 cells); test: qHTS assay to identify small molecule agonists of the thyroid receptor (TR) signaling pathway (AID 743066; calls by dose curve)
[3] = qHTS assay to identify small molecule antagonists of the estrogen receptor alpha (ER-alpha) signaling pathway - cell viability counter screen (AID 743074; calls by dose curve;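 note: HEK293 cells carrying ER-alpha-UAS-bla reporter stimulated with 17beta-estradiol; nearly all actives have a fitted effect of over 45% in size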; note: potency is the fitted concentration of half-maximal effect)
[4] = target: Estrogen receptor (Homo sapiens) (UniProt P03372); test: qHTS assay to identify small molecule agonists of the estrogen receptor alpha (ER-alpha) signaling pathway (AID 743075; calls by dose curve;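 note: HEK293 GripTite cells with ER-alpha and UAS-driven beta-lactamase reporter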)
Chain of Estrogen receptor (Homo sapiens) (P03372 whole entry, looked up): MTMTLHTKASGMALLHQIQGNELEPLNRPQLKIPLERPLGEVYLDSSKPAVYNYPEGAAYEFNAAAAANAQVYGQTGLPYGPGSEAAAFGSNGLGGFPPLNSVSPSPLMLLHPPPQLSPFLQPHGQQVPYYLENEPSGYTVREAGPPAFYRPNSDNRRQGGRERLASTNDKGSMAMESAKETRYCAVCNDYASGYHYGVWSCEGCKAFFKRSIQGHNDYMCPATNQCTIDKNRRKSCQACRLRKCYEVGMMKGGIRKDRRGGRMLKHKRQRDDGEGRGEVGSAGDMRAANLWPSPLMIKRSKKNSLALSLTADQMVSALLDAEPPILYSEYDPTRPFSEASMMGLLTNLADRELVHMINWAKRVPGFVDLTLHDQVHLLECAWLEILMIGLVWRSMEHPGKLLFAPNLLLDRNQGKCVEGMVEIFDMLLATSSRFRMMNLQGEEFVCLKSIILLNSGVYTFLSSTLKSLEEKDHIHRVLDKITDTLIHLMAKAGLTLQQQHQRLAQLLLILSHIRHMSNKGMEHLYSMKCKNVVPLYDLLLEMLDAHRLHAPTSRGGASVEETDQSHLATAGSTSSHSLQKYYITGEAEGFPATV

[5] = target: Estrogen receptor (Homo sapiens) (UniProt P03372); test: qHTS assay to identify small molecule agonists of the estrogen receptor alpha (ER-alpha) signaling pathway using the BG1 cell line (AID 743079); details: BG1Luc4E2 cells, ERE-luciferase agonist, 22 h; activation: at 70.3 µM (top of the series); note: nearly all actives have a fitted effect of over 20% in size; note: potency is the fitted concentration of half-maximal effect
[6] = qHTS assay to identify small molecule antagonists of the estrogen receptor alpha (ER-alpha) signaling pathway using the BG1 cell line (AID 743080; calls by dose curve;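 note: BG1 cells stimulated with 17beta-estradiol alongside compound; nearly all actives have a fitted effect of over 25% in size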)
In short: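 After 5 days in phenol-red-free 10% charcoal-stripped FBS medium, BG1-Luc-4E2 cells were seeded, left 24 h at 37 C, co-treated with compounds and 17beta-estradiol for 21.5 h, then assayed for viability and luciferase.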

Aromatase (Homo sapiens) = Aromatase (Homo sapiens) (UniProt P11511); test: qHTS assay to identify aromatase inhibitors (AID 743083); note: nearly all actives have a fitted effect of over 55% in size
Chain of Aromatase (Homo sapiens) (P11511 whole entry, looked up): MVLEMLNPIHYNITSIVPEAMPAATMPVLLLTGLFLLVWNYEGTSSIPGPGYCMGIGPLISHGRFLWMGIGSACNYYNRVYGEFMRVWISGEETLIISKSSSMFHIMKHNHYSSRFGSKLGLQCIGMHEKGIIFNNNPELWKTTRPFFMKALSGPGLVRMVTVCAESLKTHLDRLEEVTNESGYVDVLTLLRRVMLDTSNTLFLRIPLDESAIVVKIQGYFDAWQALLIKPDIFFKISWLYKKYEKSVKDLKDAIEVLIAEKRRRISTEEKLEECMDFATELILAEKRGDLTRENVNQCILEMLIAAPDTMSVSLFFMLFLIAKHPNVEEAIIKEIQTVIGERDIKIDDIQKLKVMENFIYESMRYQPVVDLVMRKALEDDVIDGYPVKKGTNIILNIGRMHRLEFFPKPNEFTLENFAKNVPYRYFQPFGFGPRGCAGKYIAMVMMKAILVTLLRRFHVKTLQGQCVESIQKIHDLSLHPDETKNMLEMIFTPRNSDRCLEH

[7] = target: Aryl hydrocarbon receptor (Homo sapiens) (UniProt P35869); test: qHTS assay to identify small molecule that activate the aryl hydrocarbon receptor (AhR) signaling pathway (AID 743085);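 note: HG2L7.5c1 human HepG2 liver cells with stably integrated DRE-driven firefly reporter; nearly all actives have a fitted effect of over 15% in size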
Chain of Aryl hydrocarbon receptor (Homo sapiens) (P35869 whole entry, looked up): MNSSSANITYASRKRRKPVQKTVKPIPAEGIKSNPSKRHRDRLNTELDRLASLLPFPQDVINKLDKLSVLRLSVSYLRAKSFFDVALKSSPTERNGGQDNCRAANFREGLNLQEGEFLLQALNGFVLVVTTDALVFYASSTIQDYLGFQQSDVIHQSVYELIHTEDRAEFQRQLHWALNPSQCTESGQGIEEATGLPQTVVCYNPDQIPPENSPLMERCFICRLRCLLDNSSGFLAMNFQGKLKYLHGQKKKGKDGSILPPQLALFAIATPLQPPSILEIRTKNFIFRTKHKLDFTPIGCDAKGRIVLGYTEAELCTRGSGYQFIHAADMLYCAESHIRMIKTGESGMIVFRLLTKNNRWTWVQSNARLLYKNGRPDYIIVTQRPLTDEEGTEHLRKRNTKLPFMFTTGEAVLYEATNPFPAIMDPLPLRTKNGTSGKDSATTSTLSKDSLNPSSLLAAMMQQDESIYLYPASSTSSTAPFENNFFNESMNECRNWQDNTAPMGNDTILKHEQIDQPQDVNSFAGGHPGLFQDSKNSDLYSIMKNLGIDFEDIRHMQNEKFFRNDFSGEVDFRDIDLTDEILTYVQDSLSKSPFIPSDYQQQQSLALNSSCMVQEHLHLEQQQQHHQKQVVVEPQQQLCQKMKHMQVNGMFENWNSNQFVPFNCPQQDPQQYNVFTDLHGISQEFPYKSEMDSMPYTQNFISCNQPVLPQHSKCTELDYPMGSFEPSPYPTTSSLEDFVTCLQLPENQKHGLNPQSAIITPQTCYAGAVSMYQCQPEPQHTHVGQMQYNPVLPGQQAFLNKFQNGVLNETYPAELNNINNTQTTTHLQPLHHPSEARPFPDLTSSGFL
In short: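 Reporter assay in engineered HepG2 line HG2L7.5c1, whose plasmid carries twenty dioxin responsive elements upstream of firefly luciferase. Treatment lasted 24 h at 37C; ONE-Glo luminescence gauged induction.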

[8] = qHTS assay to identify small molecule phospholipidosis (PLD) inducers (AID 1259344; active = well fitted curve in the direction sought with a large enough effect; an effect the other way counts as inactive or inconclusive)
In short: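 Quantitative HTS in HepG2: compound plus LipidTOX Red dye for 24 h, paraformaldehyde fixation with Hoechst 33342, widefield high-content imaging; amiodarone as positive and DMSO as negative control.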

[9] = target: Nuclear receptor subfamily 1 group I member 2 (Rattus norvegicus) (UniProt Q9R1A7); test: Rat pregnane X receptor (rPXR) activation by small molecules, qHTS assay (AID 1346983); details: rPXR luciferase reporter cells, One-Glo luminescence, 24 h; max activation: hits give high values; note: nearly all actives have a fitted effect of over 20% in size; note: potency is the fitted concentration of half-maximal effect
Chain of Nuclear receptor subfamily 1 group I member 2 (Rattus norvegicus) (Q9R1A7 whole entry, looked up): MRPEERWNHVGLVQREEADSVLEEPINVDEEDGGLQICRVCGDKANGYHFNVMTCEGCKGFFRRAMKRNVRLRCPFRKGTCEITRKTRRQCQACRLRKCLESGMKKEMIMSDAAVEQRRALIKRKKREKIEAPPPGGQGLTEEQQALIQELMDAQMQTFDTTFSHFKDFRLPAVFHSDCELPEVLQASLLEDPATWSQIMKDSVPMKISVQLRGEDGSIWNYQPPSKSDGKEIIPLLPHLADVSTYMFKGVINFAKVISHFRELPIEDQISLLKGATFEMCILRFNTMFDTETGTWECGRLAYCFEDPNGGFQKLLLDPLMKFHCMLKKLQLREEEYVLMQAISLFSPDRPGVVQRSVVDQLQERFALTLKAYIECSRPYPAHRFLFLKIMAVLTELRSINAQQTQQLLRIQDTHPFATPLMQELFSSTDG
In short: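 Cell-based rPXR activation assay: rPXR cells, 2,000 per well, rested 5hr at 37 C, then exposed to compounds in DMSO for 24 hr at 37 C. Luciferase activity read by One-Glo luminescence after 30 min at room temperature.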

[10] = target: Nuclear receptor subfamily 1 group I member 2 (Homo sapiens) (UniProt O75469); test: CYP3A4 induction through human pregnane X receptor (PXR) by small molecules, qHTS assay (AID 1346984); note: nearly all actives have a fitted effect of over 40% in size
In short: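 Readings come from a luciferase reporter: DPX-2 cells, which are HepG2 cotransfected with PXR and a CYP3A4-promoter construct, were exposed to test compounds for 24 h at 37C before One-Glo detection.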

[11] = target: Nuclear receptor subfamily 1 group I member 2 (Homo sapiens) (UniProt O75469); test: Human pregnane X receptor (PXR) activation by small molecules, qHTS assay (AID 1346985); note: nearly all actives have a fitted effect of over 40% in size
In short: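 DPX-2 cells (HepG2 co-transfected with a PXR response element and a CYP3A4-promoter luciferase construct) were seeded at 2,000 per well, rested 5 hr at 37C, then exposed to DMSO-dissolved compounds for 24 hr. Activation was read as luciferase luminescence.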

[12] = target: Estrogen receptor (Homo sapiens) (UniProt P03372); test: qHTS assay to identify small molecule antagonists of the estrogen receptor alpha (ER-alpha) signaling pathway (AID 743069; active = well fitted curve in the direction sought with a large enough effect in the signal ratio in the repeat runs, not every such curve was filed as active; the % refers to the signal ratio)
In short: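 Reporter cells (ER-alpha-bla, HEK293 background) are conditioned overnight in stripped-serum medium (2% charcoal-stripped FBS). Compound and 17beta-estradiol exposure runs 18 hr at 37C, 5% CO2.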

[13] = qHTS assay to identify small molecule antagonists of the estrogen receptor alpha (ER-alpha) signaling pathway using the BG1 cell line - cell viability counter screen (AID 743081);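 note: compound given together with 17beta-estradiol as the ER stimulus; nearly all actives have a fitted effect of over 45% in size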
[14] = qHTS assay to identify aromatase inhibitors - cell viability counter screen (AID 743084);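 note: cells stimulated with testosterone during compound exposure; nearly all actives have a fitted effect of over 55% in size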
[15] = qHTS assay to identify small molecule that activate the aryl hydrocarbon receptor (AhR) signaling pathway - cell viability counter screen (AID 743086);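 note: HepG2 liver cells carrying the AhR DRE luciferase reporter; nearly all actives have a fitted effect of over 45% in size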
In short: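 HepG2-AhR-luc (HG2L7.5c1) cells, 4000/well, treated 24 h at 37 C with compound; viability measured as CellTiter-Fluor fluorescence after 30 min in the same wells as the luciferase read.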

[16] = target: Peroxisome proliferator-activated receptor gamma (Homo sapiens) (UniProt P37231); test: qHTS assay to identify small molecule agonists of the peroxisome proliferator-activated receptor gamma (PPARg) signaling pathway (AID 743094; active = well fitted activation curve with a large enough effect in the signal ratio in the repeat runs, not every such curve was filed as active; the % refers to the signal ratio)
Chain of Peroxisome proliferator-activated receptor gamma (Homo sapiens) (P37231 whole entry, looked up): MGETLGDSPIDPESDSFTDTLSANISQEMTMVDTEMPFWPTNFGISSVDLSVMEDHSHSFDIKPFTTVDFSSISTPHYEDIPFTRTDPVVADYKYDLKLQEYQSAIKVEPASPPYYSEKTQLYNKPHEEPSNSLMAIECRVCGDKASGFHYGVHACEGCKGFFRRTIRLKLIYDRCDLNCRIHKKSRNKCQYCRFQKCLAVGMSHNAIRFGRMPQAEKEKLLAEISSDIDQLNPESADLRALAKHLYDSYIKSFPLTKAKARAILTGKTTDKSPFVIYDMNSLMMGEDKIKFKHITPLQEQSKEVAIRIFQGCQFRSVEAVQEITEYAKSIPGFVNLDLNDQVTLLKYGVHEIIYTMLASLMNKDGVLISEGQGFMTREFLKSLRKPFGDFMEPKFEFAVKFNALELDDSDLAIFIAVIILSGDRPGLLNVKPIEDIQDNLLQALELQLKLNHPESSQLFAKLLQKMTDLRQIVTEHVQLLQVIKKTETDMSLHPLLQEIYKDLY
In short: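 Compounds dissolved in DMSO were added to PPARg UAS-bla HEK293H cells for 17 h at 37C, and reporter expression was quantified by fluorescence intensity after 1 h with LiveBLAzer B/G FRET substrate.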

[17] = qHTS assay to identify small molecule antagonists of the thyroid receptor (TR) signaling pathway - cell viability counter screen (AID 743064); note: nearly all actives have a fitted effect of over 50% in size; note: potency is the fitted concentration of half-maximal effect
In short: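 Same-well viability check: GH3.TRE-Luc cells stimulated with 1 nM T3 alongside test compound for 23.5 h, followed by CellTiter-Fluor fluorescence.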
% is set by controls: 0 for no effect and ±100 for the full control effect.

Cc1cc2nc3c(=O)[nH]c(=O)nc-3n(C[C@H](O)[C@H](O)[C@H](O)COP(=O)(O)OP(=O)(O)OC[C@H]3O[C@@H](n4cnc5c(N)ncnc54)[C@H](O)[C@@H]3O)c2cc1C
inactive: Potency [1] | Potency [2] | Potency [4] | Potency [5] | Potency [6] | Potency (Aromatase (Homo sapiens)) | Potency [7] | Potency [8] | max activation [9] -0.0695% | Potency [10] | Potency [11]
active: Potency [3] 16.9 µM

NC(Cc1ccccc1)C(=O)O (configuration not stated)
inactive: Potency [1] | Potency [2] | Potency [12] | Potency [3] | Potency [4] | Potency [6] | Potency [13] | Potency (Aromatase (Homo sapiens)) | Potency [14] | Potency [15] | Potency [16] | Potency [8] | max activation [9] 14.8% | Potency [10] | Potency [11]

CO[C@@H]1[C@@H](O[C@@H]2O[C@H](C)[C@@H](O[C@H]3C[C@@](C)(O)[C@@H](OC(=O)CC(C)C)[C@H](C)O3)[C@H](N(C)C)[C@H]2O)[C@@H](CC=O)C[C@@H](C)C(=O)/C=C/C2OC2C[C@@H](C)OC(=O)C[C@H]1OC(C)=O (some centres not stated)
active: Potency [1] 23.7 µM
inactive: Potency [2] | Potency [3] | Potency [4] | Potency [6] | Potency (Aromatase (Homo sapiens)) | Potency [7] | Potency [8] | max activation [9] -11.7% | Potency [10] | Potency [11]

COC(=O)CCC[N+](C)(C)C
inactive: Potency [17] | Potency [3] | Potency [13] | Potency (Aromatase (Homo sapiens)) | Potency [14] | Potency [7] | Potency [15] | Potency [16] | Potency [8] | max activation [9] -0.156% | Potency [10] | Potency [11]

CC(O)CN(C)C (configuration not stated)
active: Potency [5] 11.9 µM
inactive: Potency [1] | Potency [2] | Potency [12] | Potency [3] | Potency [6] | Potency [13] | Potency (Aromatase (Homo sapiens)) | Potency [14] | Potency [7] | Potency [15] | Potency [16] | Potency [8] | max activation [9] -0.0612% | Potency [10] | Potency [11]

CC(C)Cc1ccc([C@@H](C)C(=O)NS(C)(=O)=O)cc1
inactive: Potency [1] | Potency [2] | Potency [3] | Potency [4] | Potency [5] | Potency [6] | Potency [13] | Potency (Aromatase (Homo sapiens)) | Potency [14] | Potency [7] | Potency [15] | Potency [16] | Potency [8] | max activation [9] -2.09% | Potency [10] | Potency [11]

CC1=C[C@H](O)CC(C)(C)[C@H]1/C=C/C(C)=C/C=C/C(C)=C/C=C/C=C(C)/C=C/C=C(C)/C=C/C1=C(C)C[C@@H](O)CC1(C)C
active: Potency [17] 23.7 µM
inactive: Potency [3] | Potency (Aromatase (Homo sapiens)) | Potency [14] | Potency [7] | Potency [15] | Potency [8] | max activation [9] 0.35% | Potency [10] | Potency [11]

OC1OC[C@@H](O)[C@H](O)[C@@H]1O (some centres not stated)
inactive: Potency [1] | Potency [2] | Potency [3] | Potency [13] | Potency (Aromatase (Homo sapiens)) | Potency [14] | Potency [7] | Potency [15] | Potency [16] | Potency [8] | max activation [9] 0.988% | Potency [10] | Potency [11]

CCCCCCCCCCCCCCCC(=O)OCC(COC(=O)CCCCCCCCCCCCCCC)OC(=O)CCCCCCCCCCCCCCC
inactive: Potency [1] | Potency [2] | Potency [12] | Potency [3] | Potency [4] | Potency [6] | Potency [13] | Potency (Aromatase (Homo sapiens)) | Potency [14] | Potency [7] | Potency [15] | Potency [16] | Potency [8] | max activation [9] -0.974% | Potency [10] | Potency [11]

CC1(C)S[C@@H]2[C@H](NC(=O)[C@H](NC(=O)N3CCN(S(C)(=O)=O)C3=O)c3ccccc3)C(=O)N2[C@H]1C(=O)O
active: Potency [5] 11.9 µM
inactive: Potency [1] | Potency [2] | Potency [12] | Potency [3] | Potency [4] | Potency [6] | Potency [13] | Potency (Aromatase (Homo sapiens)) | Potency [14] | Potency [7] | Potency [15] | Potency [16] | Potency [8] | max activation [9] -9.82% | Potency [10] | Potency [11]

C=CC[C@@H]1/C=C(\C)C[C@H](C)C[C@H](OC)[C@H]2O[C@@](O)(C(=O)C(=O)N3CCCC[C@H]3C(=O)O[C@H](/C(C)=C/[C@@H]3CC[C@@H](O)[C@H](OC)C3)[C@H](C)[C@@H](O)CC1=O)[C@H](C)C[C@@H]2OC
inactive: Potency [1] | Potency [2] | Potency [3] | Potency [4] | Potency [5] | Potency [6] | Potency [14] | Potency [7] | Potency [15] | Potency [8] | max activation [9] -13.2% | Potency [10] | Potency [11]

O=[N+]([O-])O[C@@H]1CO[C@H]2[C@@H]1OC[C@@H]2O
inactive: Potency [1] | Potency [2] | Potency [12] | Potency [3] | Potency [4] | Potency [5] | Potency [6] | Potency [13] | Potency [14] | Potency [15] | Potency [16] | Potency [8] | max activation [9] -3.54% | Potency [10] | Potency [11]

O=C(OC[C@H]1O[C@](O)(COC(=O)c2cccnc2)[C@@H](OC(=O)c2cccnc2)[C@@H]1OC(=O)c1cccnc1)c1cccnc1
inactive: Potency [1] | Potency [2] | Potency [12] | Potency [3] | Potency [4] | Potency [5] | Potency [6] | Potency [13] | Potency (Aromatase (Homo sapiens)) | Potency [14] | Potency [7] | Potency [8] | max activation [9] 1.1% | Potency [10] | Potency [11]

CCCC(=O)O[C@]1(C(=O)COC(C)=O)CC[C@H]2[C@@H]3C[C@H](F)C4=CC(=O)C=C[C@]4(C)[C@@]3(F)[C@@H](O)C[C@@]21C
inactive: Potency [1] | Potency [2] | Potency [12] | Potency [3] | Potency [4] | Potency [5] | Potency [13] | Potency (Aromatase (Homo sapiens)) | Potency [7] | Potency [15] | Potency [8] | Potency [10] | Potency [11]
active: Potency [9] 2.51 µM

CCN(CC)CCOC(=O)c1cccnc1
inactive: Potency [1] | Potency [2] | Potency [12] | Potency [3] | Potency [4] | Potency [5] | Potency [6] | Potency [13] | Potency (Aromatase (Homo sapiens)) | Potency [14] | Potency [7] | Potency [15] | Potency [16] | Potency [8] | max activation [9] -7.53% | Potency [10] | Potency [11]
